Consider 17 compounds from PubChem BioAssay.

The structures appear in SMILES notation. Results filed as inconclusive are left out. Calls of active or inactive are those of the source. Unless noted, no cut-off is given here; in the data, nearly all actives have AC50 up to about 26 µM.

Assay [1] can be described thus: viability loss in pontine glioma line – cell-based, SU-DIPG-XXV, MIPE5.0, CellTiter-Glo, qHTS, dose response (AID 1347065).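 Note: cells exposed to compound for 48 hours before ATP readout.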 The following applies: CellTiter-Glo ATP luminescence. A general note: In ATP-based viability assays light output follows the ATP content of the culture.
Assay [2] in a line: SU-DIPG-XXV glioma cell viability, MIPE5.0 library, qHTS (AID 1347068; cut-off not given, nearly all actives have IC50 up to about 30 µM;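 for IC50: cells exposed to compound for 48 hours before viability readout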).
Assay [3] is described as follows: JHH-DIPG-1 glioma cell viability, MIPE5.0 library, CellTiter-Glo luminescence, qHTS (AID 1347067).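 Note: cells exposed to compound for 48 hours before readout.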 The following applies: JHH-DIPG-1 glioma viability, CellTiter-Glo ATP luminescence.
Assay [4] is described as follows: LFS_MB_P medulloblastoma growth inhibition, cell-based, chromothripsis tumors, cisplatin or BGB combos (AID 1671449; in the data active = inhibition above about 80%;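 note: cells exposed for 96 hours; 0% = vehicle DMSO and 100% = killing by high DMSO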). The following applies: LFS_MB_P medulloblastoma cells.
Assay [5] can be described thus: HDN33 neuroblastoma growth inhibition, cell-based, chromothripsis tumors, cisplatin or BGB combos (AID 1671450; in the data active = inhibition above about 80%;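 note: cells exposed to compound for four days; 0% = vehicle DMSO and 100% = cell killing by high DMSO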). The following applies: HDN33 neuroblastoma cells, stronger effect = higher value.
Assay [6] can be described thus: ICB984 medulloblastoma cell growth inhibition, synergistic combos for chromothripsis tumors, cisplatin or BGB combos (AID 1671451; call rule not given here;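 note: cells exposed for 96 hours before readout; 0% = vehicle DMSO and 100% = killing by high DMSO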). The following applies: ICB984 medulloblastoma cells, drug combinations, stronger effect = higher value.
A short description of assay [7]: LFS_MB_1R medulloblastoma cell growth inhibition, synergistic combos for chromothripsis tumors, cisplatin or BGB combos (AID 1671452; in the data active = inhibition above about 80%;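 note: cells exposed for 96 hours before readout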). The note with it: LFS_MB_1R medulloblastoma cells, stronger effect = higher value.
Assay [8] is described as follows: HTB85 osteosarcoma cell growth inhibition, synergistic combos for chromothripsis tumors, BGB or cisplatin IC20 combos (AID 1671453; in the data active = inhibition above about 80%;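 note: cells exposed for 96 hours before readout; 0% = vehicle DMSO and 100% = high DMSO killing control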). The note with it: HTB85 osteosarcoma cells, drug combinations, stronger effect = higher value.
Assay [9] can be described thus: CRL2098 osteosarcoma cell growth inhibition, synergistic combos for chromothripsis tumors, BGB or cisplatin IC20 combos (AID 1671454; in the data active = inhibition above about 80%;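 note: cells exposed for 96 h before readout; 0% = vehicle DMSO and 100% = killing by high DMSO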). The note with it: CRL2098 osteosarcoma cells, drug combinations, stronger effect = higher value.
Assay [10] can be described thus: HD-MB03 medulloblastoma cell growth inhibition, synergistic combos for chromothripsis tumors, BGB or cisplatin IC20 combos (AID 1671455; in the data active = inhibition above about 83%;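 note: 0% = vehicle DMSO and 100% = high DMSO as cytotoxic control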). The following applies: HD-MB03 medulloblastoma cells, stronger effect = higher value.
Assay [11] is described as follows: UWB1.289 ovarian carcinoma cell growth inhibition, synergistic combos for chromothripsis tumors, BGB or cisplatin combos (AID 1671456; in the data active = inhibition above about 80%;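 note: cells exposed to compound for four days; 0% = vehicle DMSO and 100% = killing by high DMSO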). The following applies: UWB1.289 ovarian carcinoma cells, stronger effect = higher value.
Assay [12] is described as follows: LFS_MB_2R medulloblastoma cell growth inhibition, synergistic combos for chromothripsis tumors, cisplatin combos (AID 1671457; in the data active = inhibition above about 80%;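 note: cells exposed to compound for four days before readout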). The following applies: LFS_MB_2R medulloblastoma cells, stronger effect = higher value.
Assay [13] can be described thus: MDA-MB-436 breast carcinoma cell growth inhibition, synergistic combos for chromothripsis tumors, BGB or cisplatin combos (AID 1671458; call rule not given here;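 note: cells exposed for 96 hours; 0% = vehicle DMSO and 100% = killing by high DMSO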). The note with it: MDA-MB-436 breast carcinoma growth inhibition, drug combinations, stronger effect = higher value.
Assay [14] in a line: UWB1.289_BRCA1 ovarian cancer growth, cell-based, BGB or cisplatin combinations (AID 1671459; in the data active = inhibition above about 80%). The following applies: UWB1.289 BRCA1 ovarian carcinoma, drug combinations, stronger effect = higher value.
Assay [15] in a line: human astrocyte viability loss, single and combined drugs, cytotoxicity control for chromothriptic childhood tumor combination screen, cell-based, BGB or cisplatin IC20 combos (AID 1671460; in the data active = inhibition above about 80%;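 note: cells exposed to compounds for 96 hours before viability readout; 0% = vehicle and 100% = killing control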). The following applies: Human astrocytes, drug combinations, stronger effect = higher value.
The nature of assay [16]: growth inhibition of BT084 medulloblastoma cells, cell-based, ICGC_MB145, cisplatin and BGB IC40 combos (AID 1671461; in the data active = inhibition above about 80%;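 note: cells exposed to drugs for 96 hours; 0% = vehicle DMSO and 100% = high DMSO full killing control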). The note with it: drug combinations, stronger effect = higher value.
Assay [17] is described as follows: growth inhibition of RCMB18 medulloblastoma cells, cell-based, cisplatin and BGB IC40 combos (AID 1671462; in the data active = inhibition above about 80%;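 note: cells exposed to compound for four days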). The following applies: stronger effect = higher value.
The nature of assay [18]: growth inhibition of CRL1545 osteosarcoma cells, cell-based, cisplatin and BGB IC20 combos (AID 1671464; in the data active = inhibition above about 80%;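 note: cells exposed to compound for 96 hours before readout; 0% = vehicle DMSO and 100% = high DMSO killing control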). The following applies: stronger effect = higher value.
[19] abbreviates: measured here: combination with BGB IC40, at 0.05 µM.
[20] abbreviates: measured here: with BGB IC20 combination, at 0.5 µM.
Setting [21] is: measured here: with cisplatin IC20 combination, at 0.5 µM.
Setting [22] is: measured here: combination with cisplatin, at 0.5 µM.
Where [23] appears, read: measured here: combination with cisplatin, at 5 µM.

Consider `CCC(CC)C(c1ccc(Nc2nc3ccccc3s2)cc1)n1cncn1` (stereo not given), for which the AC50 in [1] is 18.6 µM (active). For the same compound, the IC50 in [2] is 20.9 µM (active).
In the case of `CCCN(CCC)C(=O)C1=Cc2ccc(-c3ccc(C(=O)N4CCCC4)cc3)cc2N=C(N)C1`, the AC50 in [1] was 20.9 µM (active); in [3], 23.5 µM (active). The compound was classed as inactive in assay [2].
For `Cn1ncc2cc(-c3cnc(N)c(Cl)c3N3CCC4(CCNC4=O)CC3)ccc21`, in [1], the AC50 is 20.9 µM (active). Also, the outcome in assay [3] was inactive.
As to `CC1CCC(n2c3cnccc3c3cnc(Nc4ccc5c(n4)CCN(C(=O)CO)C5)nc32)CC1` (stereo not given), the compound was classed as inactive in assay [1], in [3] and in [2].
Regarding `CCOCOC[C@H](C[C@H](C)C(=O)NO)NC(=O)c1ccc(Oc2ccccc2)cc1`, the compound was called inactive in assay [1], in assay [3] and in [2].
Consider `CNC(=O)Cn1cc(-c2ccc3c(c2)C(F)CC32NC(=O)N(CC(=O)N(Cc3ccc(F)cc3)C(C)C(F)(F)F)C2=O)cn1` (stereo not given), for which the result in [1], in [3] and in [2] was inactive.
Regarding `COC(=O)C1C2CC3c4[nH]c5cc(OC)ccc5c4CCN3CC2CC(OC(=O)c2cc(OC)c(OC)c(OC)c2)C1OC` (stereo not given), the results for the AC50 in assay [1] and in [3] were 20.9 µM (active) and 23.5 µM (active), respectively. Moreover, the result in assay [2] was inactive.
As to `CC(C)(O)CNc1nc(Nc2ccnc(C(F)(F)F)c2)nc(-c2cccc(C(F)(F)F)n2)n1`, the AC50 in assay [1] was 14.8 µM (active). In addition, in assay [2], the compound was classed as inactive.
As for `Cc1nc(C)c(CN2CCN(C(c3ccc(F)cc3)c3ccc(F)cc3)CC2)nc1C`, in [1], the AC50 was 23.5 µM (active). The result in assay [3] and in [2] was inactive.
For `CN1CCN(C(=O)c2ccc(-c3ccc4c(C=O)c(O)ccc4c3)s2)CC1`, the AC50 in assay [1] was 16.6 µM (active). Also, the compound was classed as inactive in [2].
Turning to `Cc1nc(-c2cccnc2)sc1C(=O)Nc1ccccc1-c1cn2c(CN3CCOCC3)csc2n1`, the call in [1] and in assay [2] was inactive.
`Cc1cc(Nc2ncnc3ccc(NC4=NC(C)(C)CO4)cc23)ccc1Oc1ccn2ncnc2c1`: the AC50 in [1] was 14.8 µM (active). The call in assay [2] was inactive.
As for `C[C@]12CCCN1CC1=NNC(=O)c3cc(F)cc4[nH]c2c1c34`, the AC50 in assay [1] was 18.6 µM (active). Also, the compound was called inactive in assay [3] and in [2]. Further, the inhibition was -13.4% (inactive) in assay [4] (at 0.5 µM, stronger effect = higher value); -16.8% in [4] (measured here: combination with BGB IC20, at 0.005 µM); -28.9% in [4] (measured here: combination with BGB IC40, at 0.005 µM); -3.06% in assay [4] (setting [19]); -13.1% in [4] (measured here: combination with cisplatin, at 0.5 µM, stronger effect = higher value); -44.5% in [4] (measured here: combination with cisplatin, at 5 µM, stronger effect = higher value). For the same compound, the inhibition in assay [5] (BGB combo, at 5 µM) was 6.78%; in assay [5] (at 0.5 µM) it was 9.23% (inactive); in assay [5] (cisplatin combo, at 5 µM), 35.8%; in assay [5] (setting [20]), 6.38%; in assay [5] (setting [21]), -0.356%; in assay [5] (single agent, at 5 µM), 20.9%. For the same compound, the inhibition was -2.46% in [6] (BGB IC20 combo, at 0.005 µM); -21.8% in assay [6] (BGB IC40 combo, at 0.005 µM); -22.5% in assay [6] (BGB IC40 combo, at 0.05 µM); -38.3% (inactive) in assay [6] (at 0.5 µM); -27.3% in [6] (cisplatin combo, at 0.05 µM); -41.3% in assay [6] (cisplatin combo, at 0.5 µM). The inhibition in assay [6] (cisplatin combo, at 5 µM) is -0.499%; in assay [6] (measured here: 5 uM single agent, at 5 µM) it was -4.83%; in [7] (at 0.5 µM), -20.6% (inactive); in assay [7] (setting [19]) it was 7.39%; in assay [7] (setting [22]) it was -14%; in assay [7] (setting [23]), 1.25%. Also, the inhibition was 2.64% (inactive) in assay [8] (at 0.5 µM); -13.5% in assay [8] (measured here: with BGB IC20, at 0.5 µM); 4.08% in assay [8] (measured here: with BGB IC20, at 5 µM); 10.2% in assay [8] (measured here: with cisplatin IC20, at 0.5 µM); 21.1% in assay [8] (measured here: with cisplatin IC20, at 5 µM); 23.4% in [8] (single agent, at 5 µM). Besides, the inhibition in assay [9] (at 0.5 µM) was -35.2% (inactive); in assay [9] (measured here: combination with BGB at IC20, at 0.5 µM), 1.29%; in [9] (measured here: combination with cisplatin at IC20, at 0.5 µM), -26.6%; in assay [10] (at 0.5 µM), -2.5% (inactive); in assay [10] (measured here: combo with BGB at IC20, at 0.5 µM), -14.3%; in assay [10] (measured here: combo with cisplatin at IC20, at 0.5 µM) it was 6.94%. Also, the inhibition in [11] (at 0.5 µM) was -3.02% (inactive); in [11] (measured here: inhibition with BGB combination, at 0.05 µM) it was -15.4%; in assay [11] (measured here: inhibition with cisplatin combination, at 0.05 µM) it was -2.14%; in assay [12] (at 0.5 µM) it was -20.2% (inactive); in assay [12] (setting [22]) it was -18.1%; in assay [12] (setting [23]), -24.5%. Further, the inhibition was 3.1% (inactive) in [13] (at 0.5 µM); -13.3% in [13] (measured here: BGB combination, at 0.5 µM); -31.4% in assay [13] (measured here: BGB combination, at 5 µM); 5.47% in [13] (measured here: cisplatin combination, at 0.5 µM); 22.8% in assay [13] (measured here: cisplatin combination, at 5 µM); -3.19% in assay [14] (BGB combination, concentration series, at 5 µM). Besides, the inhibition in assay [14] (at 0.5 µM) is 2.39% (inactive); in [14] (cisplatin combination, concentration series, at 5 µM), 5.42%; in [15] (at 0.5 µM) it was 14.9% (inactive); in assay [15] (measured here: combo with BGB IC20, at 0.5 µM), 12%; in assay [15] (measured here: combo with cisplatin IC20, at 0.5 µM) it was 13.1%; in assay [16] (at 0.5 µM), -23% (inactive). Besides, the inhibition in assay [16] (cisplatin combination, at 0.5 µM) was -25.6%; in [16] (cisplatin combination, at 5 µM), -25.6%; in assay [16] (measured here: BGB IC40 combination 0.05 uM, at 0.05 µM), -29%; in [16] (single agent, at 5 µM), -12.6%; in assay [17] (at 0.5 µM), -18.5% (inactive); in assay [17] (cisplatin combo, at 5 µM), 3.33%. The inhibition in assay [17] (measured here: BGB IC40 combination, at 0.05 µM) was -15.1%; in assay [17] (setting [22]), -6.38%; in assay [17] (single agent, at 5 µM), -28.1%; in assay [18] (at 0.5 µM) it was 7.98% (inactive); in assay [18] (setting [20]), -8.07%; in assay [18] (setting [21]), 16%. For the same compound, the inhibition in assay [18] (single agent, at 0.05 µM) stood at 13.9%; in assay [18] (single agent, at 5 µM), 35%.
In the case of `O=C(NCCCNC(=O)c1ccc[nH]c1=O)c1cc(-c2ccccc2)on1`, the outcome in assay [1] and in assay [2] was inactive. Moreover, the AC50 in [3] is 14.8 µM (active).
Take `O=c1oc2c(C3OCCCO3)c(O)ccc2c2c1CNCC2`: the call in [1], in assay [3] and in assay [2] was inactive.
Turning to `CC(=O)O/N=C1\C(=O)N(Cc2cc(Cl)ccc2Cl)c2ccc(Cl)cc21`, the AC50 in [3] is 23.5 µM (active). Also, the IC50 in assay [2] is 8.33 µM (active).
As for `CC(C)C[C@H](NC(=O)[C@H](Cc1ccccc1)NC(=O)OCc1ccccc1)C(=O)C=O`, in assay [3], the result was inactive.

As usually defined, the AC50 is the midpoint of the concentration-response curve, whichever way the signal moves. Broadly, the IC50 is the point on the concentration scale where inhibition reaches its midpoint. In general, inhibition refers to the change of the read-out against control, counted positive when it falls.
